Data reported in PubChem BioAssay AID1259418 (Broad Institute, 2018).
About 840 (25%) of roughly 3,400 compounds were called active. Inconclusive results (about 11%) are left out. Not all results are given here. Measured potencies and affinities stand elsewhere. Values without a mark were called inactive.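 The calls were made as follows: active = fitted half-maximal concentration of signal decrease at or below twice the sample's top tested concentration; inconclusive = flat curve between -70 and -30 percent, or poor fit; inactive = flat within 30 percent, signal rise, or potency above limit.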

assay: T. gondii growth inhibition with IFN-gamma, dose response, cell-based, ME49Luc, HeLa, luciferase, 72 h (AID 1259418); details: T. gondii ME49Luc in IFN-y HeLa, stronger effect = lower value, -100% = high-dose IFN-γ control wells; at 19.5 µM unless noted

Row | Compound | max activity
1 | COC(=O)c1cc(Cl)ccc1NC(=O)COc1nc(C)nc2ccccc12 | 15.7% [at 0.16 µM]
2 | Cc1[nH]c2ccccc2c1C(=O)C(=O)NC1CC(=O)N(c2ccccc2)C1 (stereo unspecified) | 12.7% [at 2.6 µM]
3 | Cc1nc(CCNC(=O)C2CCN(S(=O)(=O)c3cnn(C(F)F)c3C)CC2)cs1 | 8.74% [at 0.68 µM]
4 | Cc1ccoc1C(=O)N1CC[C@H]2CO[C@@H](CN3CCN(C)CC3)[C@@H]2C1 | 14.9%
5 | COc1cc(OC)c(NC(=O)COc2nc(C)nc3ccccc23)cc1Cl | 39.9%
6 | CCc1nc(OCC(=O)Nc2ccccc2OC)c2ccccc2n1 | 14.6% [at 0.35 µM]
7 | CSc1cccc(NC(=O)COc2nc(C)nc3ccccc23)c1 | 16.7% [at 5 µM]
8 | CCOc1ccc(-c2nc(CN3CCN(C(=O)Nc4ccccc4Cl)CC3)c(C)o2)cc1 | 227%
9 | Cc1ccc(-c2nc(CN3CCN(C(=O)Nc4ccc(C)cc4Cl)CC3)c(C)o2)cc1 | 13.8% [at 2.6 µM]
10 | CCOc1ccc(-c2nc(CN3CCN(C(=O)Nc4cccc(C)c4)CC3)c(C)o2)cc1 | 6.07%
11 | CCOc1ccc(-c2nc(CN3CCN(C(=O)Nc4ccc(C)c(Cl)c4)CC3)c(C)o2)cc1 | 18% [at 0.16 µM]
12 | Cc1ccc(C(=O)Nc2c(C(=O)N3CCN(c4ncccn4)CC3)[nH]c3ccccc23)cc1 | 15.6% [at 0.68 µM]
13 | COc1cccc(CNC(=O)COc2nc(C)nc3ccccc23)c1OC | 25.6%
14 | COc1ccc(-c2nc(Nc3cc(C)cc(C)c3)c3ccccc3n2)cc1 | -19.1% [at 0.35 µM]
15 | Brc1ccc(Nc2c3ccccc3nc3ccccc23)cc1 | 36.4% [at 5 µM]
16 | CN1CCN(C(=O)c2nn(C)c3c2CCN(S(C)(=O)=O)C3)CC1 | 18.7% [at 10 µM]
17 | O=C(Cc1ccccn1)N1CC(=O)N2[C@H](C1)[C@@H](c1ccc(C#CCC3CCCC3)cc1)[C@@H]2CO | 6.79% [at 0.3 µM]
18 | Cc1ccc(-c2coc(-c3ccc(NC(=O)NCc4cccc(F)c4)cc3)n2)c(C)c1 | 17.3%
19 | Cc1ccc(C)c(-c2coc(-c3ccc(NC(=O)Nc4ccccc4F)cc3)n2)c1 | -23.6% [at 0.16 µM]
20 | Cc1ccc(-c2coc(-c3ccc(NS(=O)(=O)c4cccc(Cl)c4)cc3)n2)cc1C | -24.2% [at 0.35 µM]
21 | CCc1c(C)sc2c1CCN(Cc1nc(-c3cccc(C)c3)oc1C)C2c1ccccc1 (stereo unspecified) | 5.74% [at 10 µM]
22 | COc1ccc(CCNC(=O)CC2Nc3c4ccccc4nc(=S)n3C2=O)cc1OC (stereo unspecified) | 17% [at 0.16 µM]
23 | CCc1ccc2c(c1)cc(S(=O)(=O)c1ccccc1)c(=O)n2CC(=O)NCc1ccc(F)cc1 | 15.5%
24 | Cc1ccc(C(=O)Nc2ccc(-c3nc(-c4ccc(C)cc4)co3)cc2)cc1 | 113% [at 10 µM]

Row | Compound | max activity
25 | O=C(CCn1nnc2cc(-c3noc(-c4cccc5[nH]ccc45)n3)ccc21)N1CCCC1 | 43%
26 | COc1ccc(CNS(=O)(=O)c2cc3c4c(c2)CCC(=O)N4CCC3)cc1 | -13.1% [at 10 µM]
27 | O=C1CCc2cc(S(=O)(=O)Nc3ccc4c(c3)OCCO4)cc3c2N1CCC3 | -30% [at 0.16 µM]
28 | Cc1ccc(NS(=O)(=O)c2cc3c4c(c2)CCC(=O)N4CCC3)cc1C | -11.9%
29 | Cc1ccc(NS(=O)(=O)c2cc3c4c(c2)CCC(=O)N4CCC3)c(C)c1 | 4.48% [at 2.6 µM]
30 | O=C1CCc2cc(S(=O)(=O)NCc3ccc4c(c3)OCO4)cc3c2N1CCC3 | -19.9% [at 2.6 µM]
31 | Cc1cccc(C)c1NS(=O)(=O)c1cc2c3c(c1)CCC(=O)N3CCC2 | -22%
32 | Cc1cc(C)c(NS(=O)(=O)c2cc3c4c(c2)CCC(=O)N4CCC3)c(C)c1 | 8.39%
33 | CCOc1cccc(-c2noc(-c3nnn(Cc4nc(-c5ccccc5)oc4C)c3C)n2)c1 | 8.01%
34 | COc1ccc(-c2nc3c(s2)CN(S(=O)(=O)c2cccc(Cl)c2)CC3)cc1 | -9.33% [at 2.6 µM]
35 | COc1ccc(-c2nc(Cn3nnc(-c4nc(-c5ccccc5Cl)no4)c3C)c(C)o2)cc1 | -7.3% [at 1.35 µM]
36 | CCCCc1ccc(Nc2ncnc3c2cnn3-c2ccccc2)cc1 | -7.99% [at 0.68 µM]
37 | COc1ccc(NC(=O)CN2CCC3(CC2)N=C(c2ccc(F)cc2)C(=O)N3)cc1Cl | -24% [at 0.16 µM]
38 | CCc1nc(OCC(=O)Nc2ccccc2CC)c2ccccc2n1 | 28.5%
39 | O=C(CC1CCCC1)Nc1ccc2c(c1)CCC(=O)N2 | 12.2%
40 | Cc1oc(-c2cccc(Cl)c2)nc1Cn1nnc(-c2nc(-c3ccccn3)no2)c1C | -10.2% [at 5 µM]
41 | COc1ccccc1-c1ccc(C2[C@@H]3CN(C(=O)c4ccncc4)C[C@H]2N3)cc1 (stereo partly specified) | 32.2%
42 | COc1ccc(C(=O)N2CCC3(CC2)Nc2cc(F)ccc2-n2cccc23)cc1 | -22% [at 0.16 µM]
43 | COc1ccc(-c2ccc(C3[C@@H]4CN(C(=O)c5cnccn5)C[C@H]3N4)cc2)cc1 (stereo partly specified) | 10.5% [at 10 µM]
44 | CCOC(=O)CSc1nc(NCc2ccc(OC)cc2)c2ccccc2n1 | 20.1% [at 10 µM]
45 | Cc1ccc2c(c1C)-n1cccc1C1(CCN(C(=O)Cc3ccc(F)cc3)CC1)N2 | 11.4% [at 0.68 µM]
46 | O=C(Nc1cncc(-c2nc3ccccc3o2)c1)c1cccc(Cl)c1 | 14.2% [at 0.16 µM]
47 | COc1ccc(S(=O)(=O)N2CCCCN3[C@H](C2)[C@@H](c2ccc(C#CCC(C)C)cc2)[C@@H]3CO)cc1 | 177% [at 10 µM]
48 | Cc1cccc(NC(=O)N2CCc3nc(-c4ccccc4)sc3C2)c1 | -11.3% [at 0.35 µM]

Row | Compound | max activity
49 | CCOc1ccc(CC(=O)Nc2ccc(-c3nc(-c4ccccc4)co3)cc2)cc1OCC | 30.5% [at 10 µM]
50 | Cc1ccc(NC(=O)CN2CCC3(CC2)N=C(c2ccc(F)cc2)C(=O)N3)cc1C | -13.8% [at 1.35 µM]
51 | COc1ccccc1-c1nc(Cn2nnc(-c3nc(-c4ccc(C(F)(F)F)cc4)no3)c2C)c(C)o1 | 8.9%
52 | COc1cccc(NC(=O)Nc2ccc(-c3nc(-c4ccccc4)co3)cc2)c1 | 66.2%
53 | C=CCO[C@@H]1CCN(c2cc(OC)ncn2)[C@H]1Cc1cnn(C)c1 | 25.2%
54 | CC=Cc1ccc2n(c1=O)C[C@H]1[C@H](CO)[C@@H](C(=O)Nc3ccc(-c4ccccc4)cc3)[C@@H]2N1C(=O)CC (mixture of isomers) | 25.5%
55 | COc1ccc(CNc2nc(SCc3ccccc3Cl)nc3ccccc23)cc1 | 17.2%
56 | Clc1ccc(CSc2nc(NCc3ccccc3)c3ccccc3n2)cc1 | 30.6% [at 2.6 µM]
57 | Clc1ccc(CNc2nc(SCc3ccc(Cl)cc3)nc3ccccc23)cc1 | 7.58% [at 2.6 µM]
58 | COc1ccc(CCNc2nc(SCc3cccc(F)c3)nc3ccccc23)cc1OC | 12% [at 5 µM]
59 | Clc1cccc(CSc2nc(NCCc3ccccc3)c3ccccc3n2)c1 | -7.56% [at 0.16 µM]
60 | Clc1ccc(CSc2nc(NCCc3ccccc3)c3ccccc3n2)cc1 | 29.6% [at 2.6 µM]
61 | Cc1cccc(-c2nc(Cn3nnc(-c4nc(-c5ccc(Cl)cc5)no4)c3C)c(C)o2)c1 | 25.6%
62 | O=C(NCCc1csc(-c2ccccc2)n1)C1CCN(C(=O)CCc2ccccc2)CC1 | -11.1%
63 | CCCCC[C@H](CC(=O)NO)C(=O)N[C@H](C(=O)N1CCC[C@H]1CO)C(C)C | 15.6%
64 | CCOc1ccccc1-c1nc(Cn2c(=O)c3c(C)cc(C)nc3n(-c3ccccc3)c2=O)c(C)o1 | 5.33% [at 0.16 µM]
65 | CC[C@H](C(=O)N1CCCC[C@H]1C(=O)O[C@H](CCc1ccc(OC)c(OC)c1)c1cccc(OCC(=O)NCCNC(=O)COc2cccc([C@@H](CCc3ccc(OC)c(OC)c3)OC(=O)[C@@H]3CCCCN3C(=O)[C@@H](CC)c3cc(OC)c(OC)c(OC)c3)c2)c1)c1cc(OC)c(OC)c(OC)c1 | -14% [at 5 µM]
66 | Cc1ccc(C)c(-c2coc(-c3ccc(NC(=O)NC4CCCCC4)cc3)n2)c1 | 6.93% [at 0.16 µM]
67 | N#Cc1cccc(-c2ccc3c(c2)[C@H]2[C@H](CCN2Cc2ccc4c(c2)OCO4)[C@@H](CO)N3)c1 | 21.2% [at 10 µM]
68 | N#Cc1cccc(-c2ccc3c(c2)[C@H]2[C@H](CCN2Cc2ccc4c(c2)OCO4)[C@H](CO)N3)c1 | 17.9% [at 10 µM]
69 | C/C=C/c1ccc([C@H]2[C@H]3CN(C(=O)Nc4cccc(OC)c4)CC(=O)N3[C@H]2CO)cc1 | -12% [at 21 µM]
70 | C/C=C/c1ccc([C@@H]2[C@@H](CO)N3C(=O)CN(C(=O)Nc4cccc(OC)c4)C[C@@H]23)cc1 | 27% [at 10 µM]
71 | CCCC#Cc1ccc([C@@H]2[C@H]3CN(C(=O)Nc4cccc(F)c4)CC(=O)N3[C@H]2CO)cc1 | 7.32% [at 0.16 µM]
